High-throughput results deposited in PubChem by National Center for Advancing Translational Sciences (NCATS).
Shown are actives, neighbours in structure and some others; about 2.3% of the full set was active somewhere.
TRPV1 agonist: HTS Assay for Compounds that Act as Agonists of the Vanilloid Receptor 1; Transient receptor potential cation channel subfamily V member 1 (Homo sapiens), Q8NER1; TRPV1-expressing cells, Fluo-8 calcium influx, agonist mode; activation, % at 8.33 µM; hit rate 0.19% among 320,000; in the data active = activation above about 80%; inconclusive = between about 30% and that limit; note: 0% is about no effect
Target sequence (Q8NER1 whole entry, looked up): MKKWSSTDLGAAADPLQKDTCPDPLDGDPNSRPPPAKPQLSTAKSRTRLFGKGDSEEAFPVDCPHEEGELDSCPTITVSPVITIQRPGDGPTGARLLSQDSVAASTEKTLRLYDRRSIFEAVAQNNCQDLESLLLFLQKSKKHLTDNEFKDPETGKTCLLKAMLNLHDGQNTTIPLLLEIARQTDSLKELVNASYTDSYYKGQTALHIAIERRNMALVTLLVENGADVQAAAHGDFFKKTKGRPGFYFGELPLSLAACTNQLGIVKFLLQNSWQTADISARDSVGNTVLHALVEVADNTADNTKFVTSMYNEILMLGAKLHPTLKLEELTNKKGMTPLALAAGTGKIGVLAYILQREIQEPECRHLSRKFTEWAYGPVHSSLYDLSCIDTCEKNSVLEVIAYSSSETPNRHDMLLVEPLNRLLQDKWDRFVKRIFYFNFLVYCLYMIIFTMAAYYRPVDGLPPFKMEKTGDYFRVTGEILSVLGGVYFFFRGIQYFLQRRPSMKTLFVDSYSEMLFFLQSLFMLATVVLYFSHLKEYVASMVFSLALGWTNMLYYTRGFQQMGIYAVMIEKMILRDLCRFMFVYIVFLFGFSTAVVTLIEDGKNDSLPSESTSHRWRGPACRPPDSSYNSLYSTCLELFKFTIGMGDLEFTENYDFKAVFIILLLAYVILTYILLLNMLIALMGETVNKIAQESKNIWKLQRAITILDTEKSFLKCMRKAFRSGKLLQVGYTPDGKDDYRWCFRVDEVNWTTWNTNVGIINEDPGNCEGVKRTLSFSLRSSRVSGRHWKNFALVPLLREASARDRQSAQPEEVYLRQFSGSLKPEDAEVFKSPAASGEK
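Fluo-8 calcium influx in TRPV1-expressing cells, kinetic read (ex 480/em 520 nm). Compound added and read 3 min for agonist activity, followed by capsaicin at EC20 final and 2 min further read for enhancement.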
FUS suppressor: qHTS for Suppressors of FUS Proteinopathy: Primary screen using FUS-linked yeast assay. S. cerevisiae FUS-expressing, growth rescue, OD600, 24 h. Potency, µM (series often up to 76.6 µM), usual class: activators. hit rate 0.24% among 390,000. AID 1347120, 2019;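 note: potency is the fitted concentration of half-maximal effect; plate controls were DMSO vehicle for no effect and reference control for full effect; nearly all actives have a fitted effect of over 55% in size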
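FUS-expressing yeast, raffinose-pregrown, induced in 2% galactose minimal medium at OD 0.005; compounds in a dilution series, 24hr at 30C. Growth restoration read as absorbance at 600 nm. CP55940 positive control, DMSO negative.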
ELG1 repair inh: qHTS screen for small molecules that inhibit ELG1-dependent DNA repair in human embryonic kidney (HEK293T) cells expressing luciferase-tagged ELG1 | HEK293T ELG1-luciferase reporter, luminescence, 16 h; DNA damage induced by 5-fluorouridine | Potency, µM (doses to about 46.1 µM), without a hit: at the highest dose activity change, negative = inhibition, hits mostly inhibitors | hit rate 2.3% among 330,000; note: potency is the fitted concentration of half-maximal effect; % is set by controls: 0 for no effect and ±100 for the full control effect; nearly all actives have a fitted effect of over 55% in size
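DMSO vehicle served as the neutral condition. Each well held 2,000 cells given 5-fluorouridine plus compound; after 16 hr at 37 °C/5% CO2, ONE-Glo was added and luciferase measured 30 min later.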
TRPV1 potentiator: HTS Assay for Compounds that Act as Potentiators of the Vanilloid Receptor 1; Transient receptor potential cation channel subfamily V member 1 (Homo sapiens), Q8NER1; TRPV1-expressing cells, Fluo-8 calcium influx, capsaicin EC20 potentiation; potentiation, % at 8.33 µM; hit rate 0.02% among 320,000; AID 540277, 2011; in the data active = potentiation above about 80%; inconclusive = between about 30% and that limit; note: 0% is about no effect
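TRPV1-expressing cells were cultured overnight at 35.5C and loaded with Fluo-8 calcium dye for 40 to 90 min at room temperature. After a 10 s baseline, compound was added and calcium influx was read kinetically for 3 min (ex 480/em 520 nm).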
Giardia killer: Small Molecules that selectively kill Giardia lamblia: qHTS. Giardia lamblia trophozoite viability. activity change, % at 7.66 µM, hits read low. hit rate 0.15% among 340,000; in the data active = activity change below about -80%; inconclusive = between about -30% and that limit;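 note: parasites exposed to compound for two days anaerobically before the ATP read; % is set by controls: 0 for no effect and ±100 for the full control effect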
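Compounds were tested on trophozoites seeded at 100 cells/well and held 48 hrs at 37 deg C anaerobically. An ATP-based luminescent kit measured the remaining live cells.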
Active calls of the source: *; i = inactive; ? = inconclusive; nt = no result given. Unless noted, calls come from the whole dose curve; as a rule, active = well fitted curve in the direction sought with a large enough effect; inconclusive = small, poorly fitted or top-dose-only effect, or another doubt; inactive = no such curve, though single readings can be large; an effect the other way counts as inactive or inconclusive.

SMILES	TRPV1 agonist	FUS suppressor	ELG1 repair inh	TRPV1 potentiator	Giardia killer
COc1cccc(NC(=O)C2CCC(CNS(=O)(=O)c3ccc4c(c3)CCCC(=O)N4)CC2)c1 (configuration not stated)	nt	i	nt	nt	nt
CCc1cccc(C)c1NC(=O)CN1CCN(S(=O)(=O)c2ccc(C(C)(C)C)cc2)CC1	9.2	35.5µM*	?	-26.9	26.1
Cc1ccc(Cn2cc(SCC(=O)Nc3nccs3)c3ccccc32)cc1	-1.3	i	?	-27.4	-6.9
Cc1ccc(Cn2c(CNS(=O)(=O)c3ccc(Cl)s3)nc3cccnc32)cc1	nt	i	nt	nt	nt
COc1ccc(-c2nn(C)c3sc(C(=O)NCc4ccco4)cc23)cc1OC	0.3	i	-12.4%	4.6	4.3
Cc1nc(C(F)(F)F)ccc1C(=O)Nc1ccc(C(F)(F)F)cn1	82.2*	i	0.5%	-20.9	-0.7
COc1ccc(-c2cc(-c3ccccc3)nc(Cl)n2)cc1OC	-11.0	i	18.3µM*	-7.5	0.7
CCCNC(=O)CSc1nc2ccccc2nc1Cc1ccc(Cl)cc1	nt	i	nt	nt	nt
O=C(Nc1ccc(-c2csc(Nc3ccccc3)n2)cc1)c1cc([N+](=O)[O-])cc(C(F)(F)F)c1	0.3	i	9.2µM*	24.6	-10.8
COc1ccc(Nc2ncc(C(=O)N3CCN(c4ccc(F)cc4)CC3)c3ccccc23)cc1	-0.5	?	20.6µM*	-0.4	-0.1
CCn1c(=O)n(CC)c2cc(N3CCCC3)c(NC(=O)c3ccccc3OC)cc21	?	i	?	-5.5	13.5
O=C1CN(C(=O)c2ccc(S(=O)(=O)N3CCCCC3)cc2)C(c2ccc(F)cc2)c2cc(Br)ccc2N1 (configuration not stated)	nt	17.8µM*	nt	nt	nt
CCCCC(=O)OCC(=O)c1[nH]c(C)c(C(=O)OCC)c1C	-1.5	i	?	1.5	-13.9
Cc1cc(N2CCCC2=O)cc(C)c1S(=O)(=O)NCCOc1ccc(C(C)(C)C)cc1	?	i	20.6µM*	-6.3	-6.5
CCCNC(=O)C1(C)CCN(C(=O)c2cccnc2Oc2ccccc2)C1 (configuration not stated)	nt	i	nt	nt	nt
Cc1cc(C(=O)Nc2ccc([N+](=O)[O-])cn2)cs1	82.5*	i	?	-35.6	12.5
NS(=O)(=O)c1ccc(NS(=O)(=O)c2ccc(NC(=S)Nc3ccccc3)cc2)cc1	-0.1	i	14.6%	24.9	13.7
CC(=O)N1CCOc2cc(S(=O)(=O)Nc3c(C)cccc3C(C)C)c(Cl)cc21	14.3	i	nt	-21.2	nt
O=C(OCC(=O)N1CCc2ccccc21)c1c2c(nc3ccccc13)CCCC2	?	nt	?	26.8	8.6
Cc1cc(C)cc(NC(=O)Nc2ccc3nc(N4CCN(C)CC4)cc(C)c3c2)c1	nt	i	nt	nt	nt
COc1ccccc1C(=O)OCc1c(-c2ccccc2)ncc2ccccc12	nt	?	16.4µM*	nt	-0.9
COc1ccc(CNC(=O)c2nn(C)c3c2CS(=O)(=O)c2ccccc2-3)cc1	1.3	i	-4.4%	?	-17.8
Cc1cc(C(=O)CSc2nnc(NCc3ccccc3)s2)c(C)n1C	0.7	i	-35.5%	16.4	10.5
COc1ccc(-c2cnc(C)o2)cc1S(=O)(=O)Nc1ccc(F)cc1F	nt	i	nt	nt	nt
O=C(O)CCn1c2c(c3ccccc31)CCCC2	-2.1	i	9.7%	16.2	-15.9
SMILES	TRPV1 agonist	FUS suppressor	ELG1 repair inh	TRPV1 potentiator	Giardia killer
CCOc1ccccc1C(=O)Nc1cc2c(cc1N1CCCC1)n(CC)c(=O)n2CC	?	i	8.2µM*	-10.9	7.1
CCCCOc1ccc(C)cc1CN(CCO)CCO	15.0	i	0.7%	-13.2	2.4
Cc1c(OC(C)C(=O)NCC(O)c2ccccc2)ccc2c3c(c(=O)oc12)CCCC3 (configuration not stated)	-5.3	i	14.6µM*	29.6	5.4
O=C(c1ccc2c(=O)n(CCc3ccccc3)c(=O)[nH]c2c1)N1CCN(C(=O)c2ccco2)CC1	nt	nt	nt	nt	-2.3
Cc1ccc(NC(=O)c2cc(N3CCOCC3)nc3ccccc23)cc1	?	i	14.6µM*	-5.2	22.4
CC(C)(C)c1ccc(C(=O)N2CCC(c3nc4ccccc4o3)CC2)cc1	nt	i	nt	nt	nt
CCCN1C(=O)c2cc(C(=O)Nc3cccc(C(C)=O)c3)ccc2C1Nc1cccc(C(C)=O)c1 (configuration not stated)	?	i	16.4µM*	-0.8	-2.2
CCCCOc1ccc(CNC(=O)C2CCCN(c3nnc(-n4c(C)ccc4C)s3)C2)cc1 (configuration not stated)	nt	i	nt	nt	nt
